# Assay results taken from article PMC8384837, “Expanding the binding specificity for RNA recognition by a PUF domain”.
# Where a chain is given by its changes, count along the chain named.
# Legend:
# Experiment in all cases: yeast three-hybrid, YBZ-1, SC-Leu-His + 0.5 mM 3-AT, 4 days
# Conditions in all cases: tags: N-Gal4 AD-HA kept; label: inside an RPR1-promoter hybrid RNA with tandem MS2 sites; ssRNA
# PUM1 PUF domain R8-AYK = PUM1 PUF domain R8-AYK (Homo sapiens, UniProt Q14671 828-1176, N1122A;Q1126K)
# How it was run: (§1)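 Each repeat of the Pumilio-1 PUF domain was randomized at its three base-contacting residues, and these libraries were co-expressed from a centromeric plasmid with matching RNA elements in strain YBZ-1. After four days on SC-Leu (input) or SC-Leu-His + 0.5 mM 3-AT (selection), the repeat regions were PCR-amplified and Illumina-sequenced. The interaction score compares variant frequency between input and selection as a log change, computed in log2 with a pseudocount of 1 for absent variants.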
# PUM1 PUF domain R8-RFL = PUM1 PUF domain R8-RFL (Homo sapiens, UniProt Q14671 828-1176, N1122R;Y1123F;Q1126L)
# How it was run: as §1
# PUM1 PUF domain R5-RMP = PUM1 PUF domain R5-RMP (Homo sapiens, UniProt Q14671 828-1176, C1007R;R1008M;Q1011P)
# How it was run: as §1
# PUM1 PUF domain R6-SWA = target: T1, PUM1 PUF domain R6-SWA (Homo sapiens, UniProt Q14671 828-1176, N1043S;Y1044W;Q1047A)
# T1 sequence: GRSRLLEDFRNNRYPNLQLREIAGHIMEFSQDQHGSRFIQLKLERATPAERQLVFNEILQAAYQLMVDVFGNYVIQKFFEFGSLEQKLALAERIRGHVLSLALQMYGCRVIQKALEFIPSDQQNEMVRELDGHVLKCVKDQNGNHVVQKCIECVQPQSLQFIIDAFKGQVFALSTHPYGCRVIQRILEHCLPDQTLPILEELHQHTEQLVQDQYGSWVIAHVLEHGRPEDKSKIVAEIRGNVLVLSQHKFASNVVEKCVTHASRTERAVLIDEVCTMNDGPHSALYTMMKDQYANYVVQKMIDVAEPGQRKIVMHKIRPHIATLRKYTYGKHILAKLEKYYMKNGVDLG
# How it was run: as §1
# PUM1 PUF domain R2-NRG = PUM1 PUF domain R2-NRG (Homo sapiens, UniProt Q14671 828-1176, Y900R;Q903G)
# How it was run: as §1
# PUM1 PUF domain R3-GHP = PUM1 PUF domain R3-GHP (Homo sapiens, UniProt Q14671 828-1176, C935G;R936H;Q939P)
# How it was run: as §1
# PUM1 PUF domain R3-WCG = PUM1 PUF domain R3-WCG (Homo sapiens, UniProt Q14671 828-1176, C935W;R936C;Q939G)
# How it was run: as §1
# PUM1 PUF domain R2-GWG = PUM1 PUF domain R2-GWG (Homo sapiens, UniProt Q14671 828-1176, N899G;Y900W;Q903G)
# How it was run: as §1
# PUM1 PUF domain R7-RIL = PUM1 PUF domain R7-RIL (Homo sapiens, UniProt Q14671 828-1176, S1079R;N1080I;E1083L)
# How it was run: as §1
# PUM1 PUF domain R6-YWV = target: T2, PUM1 PUF domain R6-YWV (Homo sapiens, UniProt Q14671 828-1176, N1043Y;Y1044W;Q1047V)
# T2 sequence: T1 sequence with S216Y, A220V
# How it was run: as §1
sequence,measurement,setting,value
GGCUAGAACUAGUGGAUCCCCCGGCGCCCGGCGGCUCGAGCCCGGGUAAGCGUAAAUAGUCUGCAUGCCGCCGGGCGCCAUGCCUGCAGGUCGACUCUAGAAAACAUG,binding signal,PUM1 PUF domain R8-AYK,4.11 log2 enrichment (interaction score)
same,binding signal,PUM1 PUF domain R8-RFL,5.36 log2 enrichment (interaction score)
GGCUAGAACUAGUGGAUCCCCCGGCGCCCGGCGGCUCGAGCCCGGGUAAGUGUAAAUAGUCUGCAUGCCGCCGGGCGCCAUGCCUGCAGGUCGACUCUAGAAAACAUG,binding signal,PUM1 PUF domain R5-RMP,0.45 log2 enrichment (interaction score)
same,binding signal,PUM1 PUF domain R8-AYK,2.5 log2 enrichment (interaction score)
same,binding signal,PUM1 PUF domain R6-SWA,1.55 log2 enrichment (interaction score)
same,binding signal,PUM1 PUF domain R2-NRG,2.44 log2 enrichment (interaction score)
same,binding signal,PUM1 PUF domain R8-RFL,4.7 log2 enrichment (interaction score)
GGCUAGAACUAGUGGAUCCCCCGGCGCCCGGCGGCUCGAGCCCGGGUAAGUGUAAGUAGUCUGCAUGCCGCCGGGCGCCAUGCCUGCAGGUCGACUCUAGAAAACAUG,binding signal,PUM1 PUF domain R3-GHP,4.47 log2 enrichment (interaction score)
same,binding signal,PUM1 PUF domain R3-WCG,4.13 log2 enrichment (interaction score)
GGCUAGAACUAGUGGAUCCCCCGGCGCCCGGCGGCUCGAGCCCGGGUAAGUGUAAAGAGUCUGCAUGCCGCCGGGCGCCAUGCCUGCAGGUCGACUCUAGAAAACAUG,binding signal,PUM1 PUF domain R2-GWG,2.13 log2 enrichment (interaction score)
GGCUAGAACUAGUGGAUCCCCCGGCGCCCGGCGGCUCGAGCCCGGGUAAGUUUAAAUAGUCUGCAUGCCGCCGGGCGCCAUGCCUGCAGGUCGACUCUAGAAAACAUG,binding signal,PUM1 PUF domain R7-RIL,2.38 log2 enrichment (interaction score)
GGCUAGAACUAGUGGAUCCCCCGGCGCCCGGCGGCUCGAGCCCGGGUAAGUGAAAAUAGUCUGCAUGCCGCCGGGCGCCAUGCCUGCAGGUCGACUCUAGAAAACAUG,binding signal,PUM1 PUF domain R6-YWV,4.97 log2 enrichment (interaction score)
same,binding signal,PUM1 PUF domain R6-SWA,3.21 log2 enrichment (interaction score)
GGCUAGAACUAGUGGAUCCCCCGGCGCCCGGCGGCUCGAGCCCGGGUAAGUGUAAAAAGUCUGCAUGCCGCCGGGCGCCAUGCCUGCAGGUCGACUCUAGAAAACAUG,binding signal,PUM1 PUF domain R2-GWG,3.32 log2 enrichment (interaction score)
same,binding signal,PUM1 PUF domain R2-NRG,2.91 log2 enrichment (interaction score)
GGCUAGAACUAGUGGAUCCCCCGGCGCCCGGCGGCUCGAGCCCGGGUAAGUGUCAAUAGUCUGCAUGCCGCCGGGCGCCAUGCCUGCAGGUCGACUCUAGAAAACAUG,binding signal,PUM1 PUF domain R5-RMP,4.09 log2 enrichment (interaction score)
GGCUAGAACUAGUGGAUCCCCCGGCGCCCGGCGGCUCGAGCCCGGGUAAGUGUAAUUAGUCUGCAUGCCGCCGGGCGCCAUGCCUGCAGGUCGACUCUAGAAAACAUG,binding signal,PUM1 PUF domain R3-GHP,4.31 log2 enrichment (interaction score)
